Assay outcomes (PubChem BioAssay)
Shown are actives, neighbours in structure and some others; about 3.3% of the full set was active somewhere.
MazF activator – MazEF (E. coli) toxin RNase activation. 350,000 compounds, 0.32% hits. AID 504720. activation, % at 20 µM. FAM/BHQ RNA-DNA oligo cleavage fluorescence, 5 h; in the data active = activation above about 50%
Bead autofluor – compound fluorescence in toxin protease inhibitor counterscreen; compound autofluorescence counterscreen, microsphere flow cytometry; stronger effect = higher value; fluorescence intensity (test concentration not listed); 360,000 compounds, 3.1% hits; in the data active = fluorescence intensity above about 16000; inconclusive = no clear call, values can overlap the other calls
BoNT-A LC inh2 – BoNT A light chain protease inhibition | 360,000 compounds, 0.17% hits | multiplex microsphere protease substrate cleavage, flow cytometry | inhibition, % at 10 µM | AID 588499; also: plate controls were buffer without enzyme for full effect and enzyme alone for no effect
Anthrax LF inh2 – anthrax lethal factor protease inhibition. inhibition, % at 10 µM. AID 588501. 360,000 compounds, 0.12% hits. P15917. multiplex microsphere protease cleavage assay, LF; also: plate controls were buffer without enzyme for full effect and enzyme alone for no effect
Target sequence (P15917 whole entry, looked up): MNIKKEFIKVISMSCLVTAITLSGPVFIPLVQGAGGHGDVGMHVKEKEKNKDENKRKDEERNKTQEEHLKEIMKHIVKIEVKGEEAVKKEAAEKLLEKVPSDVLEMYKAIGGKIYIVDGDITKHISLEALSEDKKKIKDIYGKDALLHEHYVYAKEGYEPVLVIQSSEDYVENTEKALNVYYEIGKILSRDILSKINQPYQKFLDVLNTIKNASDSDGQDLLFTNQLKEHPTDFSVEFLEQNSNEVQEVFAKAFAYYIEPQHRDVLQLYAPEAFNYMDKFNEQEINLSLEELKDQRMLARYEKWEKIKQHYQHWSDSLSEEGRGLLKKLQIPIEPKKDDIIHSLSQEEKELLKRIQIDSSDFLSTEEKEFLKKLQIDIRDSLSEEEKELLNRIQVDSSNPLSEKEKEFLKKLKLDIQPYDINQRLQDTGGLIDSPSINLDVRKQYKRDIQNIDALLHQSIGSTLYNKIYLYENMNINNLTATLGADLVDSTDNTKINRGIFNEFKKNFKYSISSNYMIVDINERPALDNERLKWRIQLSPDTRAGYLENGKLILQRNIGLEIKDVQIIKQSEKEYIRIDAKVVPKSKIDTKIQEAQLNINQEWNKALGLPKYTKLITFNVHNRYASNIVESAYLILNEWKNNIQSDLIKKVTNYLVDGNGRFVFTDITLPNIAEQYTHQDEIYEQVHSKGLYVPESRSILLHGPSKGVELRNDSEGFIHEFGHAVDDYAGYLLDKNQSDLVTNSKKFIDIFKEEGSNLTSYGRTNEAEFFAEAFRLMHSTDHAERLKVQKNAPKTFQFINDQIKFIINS
SSB-PriA inh – blocks PriA binding to SSB C-terminal tail; AlphaScreen SSBct-PriA binding, biotinylated peptide; inhibition, % at 33 µM; 430,000 compounds, 0.6% hits; AID 1272365; in the data active = inhibition mostly above about 37%, no sharp cut-off; inactive = mostly below about 20%;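 also: plate controls were negative control peptide for no effect and reference peptide for full effect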
BoNT F protease – inhibitors of Botulinum neurotoxin F light chain protease; Multiplex microsphere protease cleavage assay, flow cytometry; inhibition, % at 10 µM; 360,000 compounds, 0.22% hits; in the data active = inhibition above about 35%, passing the limit was not always enough; inconclusive = no clear call, values can overlap the other calls; also: plate controls were buffer without enzyme for full effect and enzyme alone for no effect
The depositor's hits bear a star; ? = inconclusive; . = no result given; + = active, no number; ! = a repeat was not active. Rule as the data show it, unless noted: active = inhibition above about 30%; inconclusive = no clear call, values can overlap the other calls; inactive = below that.

SMILES	MazF activator	Bead autofluor	BoNT-A LC inh2	Anthrax LF inh2	SSB-PriA inh	BoNT F protease
CCOC(=O)N1CCN(C(=O)c2ccc(S(=O)(=O)Nc3ccc(C)cc3)cc2)CC1	-3	3038	0	-3	-2	-8
Cc1cccc(N2C(=O)/C(=C/c3cccnc3)SC2=S)c1	2	3039	0	10	-7	8
CN(c1ccccc1)S(=O)(=O)c1ccc(C(=O)Nc2nc(-c3cc(Cl)sc3Cl)cs2)cc1	.	.	.	.	-7	.
O=S(=O)(c1ccc(Oc2ccccc2Cl)cc1)N(CC(F)(F)F)c1ccccc1	.	.	.	.	-23	.
CC1(C)CC(=O)C2C(=Nc3nc(SCc4ccccc4Cl)nn3C2c2cccc(O)c2)C1 (configuration not stated)	.	.	.	.	-8	.
O=C(c1cc2ccccc2[nH]1)N1CCN(c2nc3c(C(F)(F)F)cccc3s2)CC1	.	.	.	.	-27	.
COc1ccccc1N1C(=O)S/C(=C\c2cc(C)n(C)c2C)C1=O	+	2380	-1	1	12	-4
O=C(NN1C(=O)/C(=C/c2cccnc2)SC1=S)C(c1ccccc1)c1ccccc1	-16	21106*	-1	-2	8	-2
CNc1nc(-c2ccccn2)cs1	.	.	.	.	118*	.
CC(C)CCNC(=O)CN(C(=O)Cn1nnc(-c2ccccc2F)n1)c1cccc2c1CCCC2	7	20259*	4	-10	-12	7
CC1(C)CC(=O)C2=C(C1)OC(/N=C/N1CCCC1)=C(C#N)C2c1ccccc1 (configuration not stated)	-5	5383	-1	-1	.	-2
O=C(Cc1csc(Nc2ccc(F)cc2)n1)N1CCc2ccccc21	.	.	.	.	-11	.
COc1ccc(/C=C/C(=O)N2CCCCC2)cc1	.	.	.	.	1	.
COc1ccc(Cl)c2sc(NC(=O)c3ccccc3NS(=O)(=O)c3ccc(C)cc3)nc12	.	.	.	.	-19	.
COc1ccc(Cl)cc1NC(=O)CN(C)C(=O)CCC(=O)c1cc(C)sc1C	-7	.	.	.	15	.
CCn1c(=O)cc(OCC(=O)NCCc2cccc(C)c2)c2ccccc21	0	2426	0	-1	11	-2
Cc1ccc(Cn2ccc(NC(=O)c3cc(-c4ccccc4)on3)n2)cc1	-55	8729	?	-4	-5	-12
O=C(Nc1nc(-c2ccc(Br)cc2)cs1)c1cc2cc([N+](=O)[O-])ccc2s1	.	.	.	.	2	.
CCCNC(=O)C(=O)NCCc1ccc2c(c1)CCCN2CCC	.	.	.	.	3	.
COc1ccc(Nc2nc(N3CCCC3)nc(N3CCCC3)n2)c(OC)c1	-3	20538*	-1	-4	-5	-3
CCCn1cnc2cc(NCc3ccccn3)ccc21	7	4289	-1	-9	6	-9
COc1cccc(-n2c(SCC(=O)Nc3nc4ccc(C)cc4s3)nc3c(c2=O)SCC3)c1	.	.	.	.	21	.
COC(=O)CNC(=O)c1c(-c2c(Cl)cccc2Cl)noc1C	3	23118*	2	0	-10	-1
CC(/C=N/NC(=O)Cc1cccs1)=C\c1ccco1	-2	21994*	?	0	.	1
O=C(COc1ccccc1)Nc1ccc2c(c1)nc1n2CCOC1	-7	8927	1	-5	-3	2
SMILES	MazF activator	Bead autofluor	BoNT-A LC inh2	Anthrax LF inh2	SSB-PriA inh	BoNT F protease
COc1ccc(CN2CCC(C(N)=O)CC2)cc1OCc1ccccc1	13	3993	-5	1	-7	?
Cc1nnc(N/N=C/c2cc([N+](=O)[O-])c(N3CCC(C)CC3)cc2N2CCC(C)CC2)n1N	-4	8837	-1	3	.	-16
O=C(Nc1ccc(Nc2ccccc2)cc1)c1ccc(Cl)c([N+](=O)[O-])c1	78*	3416	3	-3	52*	?
O=C(NCCCn1ccnc1)c1cc(C(=O)C2CCCCC2)c[nH]1	1	3168	0	-3	5	4
Cc1ccc2nc(C(F)OC(F)(F)F)[nH]c2c1 (configuration not stated)	4	17272*	-3	-2	-5	-7
CN(C)CCCN(C(=O)c1ccc(C(=O)c2ccccc2)cc1)c1nc2cc3c(cc2s1)OCCO3	5	5860	1	-5	41*!	16
CCNc1ccc(Br)cc(C(=O)/C=C/c2ccccc2Cl)c1=O	-14	16998*	52*	45*	4	19
O=C(CC1SC2=NCCN2C1=O)Nc1ccc(Cl)cc1 (configuration not stated)	-5	17758*	-3	0	-1	-7
Cc1ccc(NC(=O)N(CCCN2CCOCC2)Cc2cccs2)cc1C	-17	4246	0	-1	92*	-4
Cc1cccc(NC(=S)NN=C2CC(C)(C)Oc3ccc(O)cc32)c1	.	.	.	.	47*	.
O=C(Nc1ccn(CCCNCc2ccc3c(c2)OCO3)c(=O)n1)OCc1ccccc1	7	4199	0	-2	0	0
Clc1ccc(OCc2nc(-c3ccccn3)no2)c(Br)c1	6	6303	0	-18	-11	-9
CC(C)OCCCNC(=O)c1ccc(CS(=O)(=O)Cc2ccccc2F)o1	2	20731*	0	-2	-12	0
CN(C)c1nc(OCCOC(=O)COc2ccc(Cl)cc2Cl)nc(N(C)C)n1	-9	21324*	0	-7	-17	1
O=[N+]([O-])c1ccc(Nc2ccccc2Cl)c2nonc12	.	.	.	.	59*	.
CCOc1cc(C2NC(=O)NC(C)=C2C(=O)NCc2ccccc2)c(Cl)cc1O (configuration not stated)	7	20868*	0	0	3	1
C=CCn1c(=S)sc2c(=O)[nH]cnc21	0	3494	-1	53*	-1	?
CCCSc1nc2c(c(=O)[nH]c(=O)n2C)n1Cc1ccc(C)cc1	-32	21791*	1	-2	-20	1
CSc1nc2ccc3nc(Nc4nc5ccc(Cl)cc5s4)sc3c2s1	.	.	.	.	4	.
CCCCOCCCn1c(NS(=O)(=O)c2ccc(Cl)cc2)c(S(=O)(=O)c2ccc(C)cc2)c2nc3ccccc3nc21	.	.	.	.	56*	.
Cc1ccc(-n2c(=O)[nH]c3c(C(=O)NCCc4c[nH]c5ccccc45)cn(C)c3c2=O)cc1	.	.	.	.	-12	.
O=C(NCC1CCN(c2ccc(S(=O)(=O)N3CCOCC3)cc2)CC1)c1cccc(Cl)c1	3	18496*	-3	-5	3	18
CCNC(=O)CP(=O)(c1ccccc1)c1ccccc1	9	3739	-1	-1	-13	-8
COc1ccc(S(=O)(=O)N2CCC(C(=O)NCCC(=O)Nc3ccc(Cl)cc3)CC2)cc1	55*	4484	-1	-2	-4	-1
C/C(CC(=O)Nc1ccccn1)=N\NC(=O)Cc1cccc2ccccc12	-4	23733*	?	0	.	-3
CCOC(=O)c1nc(C)[nH]c1C(=O)OCC	-9	22419*	?	-4	1	0
O=C(CCc1nc2ccccc2[nH]1)Nc1ccc2c(c1)OCO2	5	1995	0	0	22	0
Cc1ccc(/C=C2/NC(=O)N(Cc3ccccc3F)C2=O)s1	86*	2658	10	2	-18	2
